These results are taken from PubChem BioAssay (EPA / NIEHS).

Experiment [1] can be described thus: APR_HepG2_NuclearSize_72hr: Apredica 72-hour HepG2 Assay for Nuclear Size (AID 2282925). Particulars: high-content imaging, actives raise or lower the signal. Summed up: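 Nuclear size was read by high-content imaging of Hoechst 33342 stain after formaldehyde fixation. Compounds ran 72 h on HepG2 at 0.39 to 200 uM, with final DMSO 0.5% v/v. Curves fitted both directions relative to DMSO control.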

Experiment [2] is described as follows: ATG_CRE_CIS: Attagene CIS-FACTORIAL HepG2 Assay for human cAMP Responsive Element (CRE) binding protein 3 (AID 2282926). Particulars: HepG2 CRE cis-reporter, Attagene multiplexed mRNA; actives raise or lower the signal. Summed up:
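Liver-derived HepG2, transfected with a CRE-containing reporter panel, exposed 24 h; transcript levels sized and quantified by capillary electrophoresis of labelled amplicons; signal changes either way referenced to vehicle.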

In experiment [3] the target is CCAAT/enhancer-binding protein beta (Homo sapiens) (UniProt P17676). Kind of experiment: ATG_C_EBP_CIS: Attagene CIS-FACTORIAL HepG2 Assay for human CCAAT/Enhancer Binding Protein (C/EBP) beta (AID 2282927). Particulars: HepG2 Attagene cis-factorial transcription factor reporter; actives raise or lower the signal. The method, boiled down: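 Endogenous C/EBPb-driven reporter transcripts measured in transfected human HepG2 cells at 24 h via RT-PCR and capillary electrophoresis of labelled fragments. Activity fitted in both directions relative to DMSO baseline.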

Experiment [4] is described as follows: ATG_CMV_CIS: Attagene CIS-FACTORIAL HepG2 Assay for human CMV (Internal Marker) (AID 2282928).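 Further: endpoint acts as a background internal control marker rather than a target.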 Particulars: HepG2 CMV promoter reporter, transcription factor profiling; actives raise or lower the signal. Summed up: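 24 h chemical treatment, HepG2 with transient multi-reporter transfection; RNA → oligo(dT) RT → PCR → 6-FAM extension → HpaI digest → CE fluorescence. Bidirectional fit, DMSO negative control.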

Experiment [5] is described as follows: ATG_DR4_LXR_CIS: Attagene CIS-FACTORIAL HepG2 Assay for human Liver X Receptor (LXR), DR4 submotif (AID 2282929). Particulars: HepG2 Attagene DR4 cis-reporter, mRNA transcription; actives raise or lower the signal. The method, boiled down: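 HepG2 cells were transiently transfected with multiple cis-regulated reporter units and dosed for 24 hours. The DR4 reporter mRNA was quantified by RT-PCR, 6-FAM labelling and capillary electrophoresis. Bidirectional fits used DMSO as baseline.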

The target of experiment [6] is Aryl hydrocarbon receptor (Homo sapiens) (UniProt P35869). Kind of experiment: ATG_Ahr_CIS: Attagene CIS-FACTORIAL HepG2 Assay for human Aryl Hydrocarbon Receptor (Ahr) (AID 2282930). Particulars: HepG2 AhR cis-factorial reporter transcription; actives raise or lower the signal. The method, boiled down:
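Reporter mRNA levels, quantified by RT-PCR and fluorescent capillary electrophoresis, reflect endogenous AhR transcriptional activity in HepG2 cells carrying transfected cis-promoter reporter constructs. Readout at 24 h post-dose; gain or loss fitted against DMSO baseline.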

A short description of experiment [7]: ATG_AP_1_CIS: Attagene CIS-FACTORIAL HepG2 Assay for human Activator Protein 1 (AP-1) (AID 2282931). Particulars: HepG2 Attagene cis-factorial AP-1 reporter mRNA; actives raise or lower the signal. The method, boiled down:
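HepG2 cells transiently transfected with cis-element-driven reporter transcription units, dosed for 24 hours. Reporter mRNA measured by RT-PCR, 6-FAM labelling, HpaI digestion and capillary electrophoresis. Bidirectional fitting against DMSO baseline.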

Experiment [8] can be described thus: ATG_AP_2_CIS: Attagene CIS-FACTORIAL HepG2 Assay for human Activator Protein 2 (AP-2) (AID 2282932). Particulars: HepG2 AP-2 cis-reporter, Attagene transcription factor profiling; actives raise or lower the signal. Summed up: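 Endogenous transcription factor activity is reported through transfected multiplex reporter constructs in HepG2, after 24 h of compound exposure. Transcripts were quantified by RT-PCR and capillary electrophoresis of fluorescent fragments. Bidirectional fit against DMSO.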

The nature of experiment [9]: ATG_BRE_CIS: Attagene CIS-FACTORIAL HepG2 Assay for human Bone Morphogenetic Protein (BMP) Response Element (BRE) (AID 2282933). Particulars: HepG2 BMP response element reporter, Attagene transcription factor profiling; actives raise or lower the signal. The method, boiled down:
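Endogenous transcription factor activity at a BMP response element was monitored in transfected HepG2 cells 24 h after dosing. Fluorescent RT-PCR products were resolved by capillary electrophoresis, and activity was fitted in both directions versus DMSO.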

Experiment [10] concerns the target Retinoic acid receptor alpha (Homo sapiens) (UniProt P10276). Kind of experiment: ATG_DR5_RAR_CIS: Attagene CIS-FACTORIAL HepG2 Assay for human Retinoic Acid Receptor Alpha (RARE), DR5 submotif (AID 2282934).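 On AC50: reporter responds to endogenous RAR alpha beta and gamma in HepG2 not RARA alone.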 Particulars: HepG2 Attagene cis-factorial RARE DR5 reporter, mRNA; actives raise or lower the signal. Summed up:
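Reporter transcripts from a DR5-regulated unit, measured via RT-PCR plus capillary electrophoresis, reflect endogenous RAR activity in transiently transfected human HepG2 liver cells. Exposure lasted 24 h; gain or loss of signal scored against DMSO.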

The target of experiment [11] is Transcription factor E2F1 (Homo sapiens) (UniProt Q01094). Description: ATG_E2F_CIS: Attagene CIS-FACTORIAL HepG2 Assay for human E2F Transcription Factor 1 (AID 2282935). Particulars: HepG2 Attagene cis-reporter, E2F reporter RNA transcripts; actives raise or lower the signal. The method, boiled down: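 Gain or loss of reporter transcript, fitted against DMSO, reflects E2F1-driven transcription. Transiently transfected HepG2 dosed 24 h before RNA isolation. Quantified by fluorescent RT-PCR products separated by capillary electrophoresis.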

Experiment [12] in a line: ATG_E_Box_CIS: Attagene CIS-FACTORIAL HepG2 Assay for human Enhancer Box (E-box) (AID 2282936). Particulars: HepG2 E-box cis-reporter transcription, actives raise or lower the signal. The method, boiled down:
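E-box-driven reporter transcripts measured in transiently transfected HepG2 after 24 h exposure: RNA reverse-transcribed, PCR-amplified, fluorescently labelled, digested and resolved by capillary electrophoresis. Gain or loss relative to DMSO.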

Experiment [13] in a line: ATG_M_61_CIS: Attagene CIS-FACTORIAL HepG2 Assay for M61 Transcription Factor (Internal Marker) (AID 2282937). Particulars: HepG2 Attagene CIS-FACTORIAL M61 internal marker reporter; actives raise or lower the signal. The method, boiled down: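 HepG2 cells transiently transfected with multiplexed cis-promoter reporter units reporting endogenous transcription factor activity, measured 24 h after dosing. Reporter mRNA quantified by RT-PCR and capillary electrophoresis; bidirectional fit against DMSO baseline.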

Experiment [14] can be described thus: ATG_EGR_CIS: Attagene CIS-FACTORIAL HepG2 Assay for human Early Growth Response 1 (EGR1) (AID 2282938). Particulars: HepG2 Attagene CIS-FACTORIAL EGR reporter mRNA; actives raise or lower the signal. The method, boiled down:
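HepG2 cells transiently transfected with cis-element-driven multiplexed reporter units, dosed for 24 h. EGR1-element reporter mRNA quantified by RT-PCR, 6-FAM labelling, HpaI digestion and capillary electrophoresis; bidirectional fit versus DMSO.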

Experiment [15] in a line: ATG_M_19_CIS: Attagene CIS-FACTORIAL HepG2 Assay for M19 Transcription Factor (Internal Marker) (AID 2282939). Particulars: HepG2 Attagene CIS-FACTORIAL M19 internal marker reporter; actives raise or lower the signal. Summed up: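 Background-control endpoint from a multiplexed HepG2 reporter panel. Cells carrying cis-regulated reporter constructs are treated 24 h, then reporter transcripts are amplified, fluorescently labelled and sized by capillary electrophoresis. DMSO defines baseline.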

Experiment [16] is described as follows: ATG_ERE_CIS: Attagene CIS-FACTORIAL HepG2 Assay for Estrogen Response Element (ERE) (AID 2282940). Particulars: HepG2 ERE cis-reporter, Attagene RNA transcript; actives raise or lower the signal. The method, boiled down: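 Cells used were human hepatoma HepG2, transfected with multiple reporter transcription units under cis-regulatory promoters. Reporter mRNA, read 24 h post-dosing via fluorescent RT-PCR products on capillary electrophoresis, was fitted bidirectionally relative to DMSO.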

A short description of experiment [17]: ATG_Ets_CIS: Attagene CIS-FACTORIAL HepG2 Assay for human Erythroblast Transformation Specific (ETS) (AID 2282941). Particulars: HepG2 ETS cis-reporter transcription, actives raise or lower the signal. Summed up:
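Cis-regulated reporter mRNA induction in HepG2 (transient transfection), 24 h exposure, RT-PCR plus capillary electrophoresis detection; DMSO serves as negative control and baseline.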

Experiment [18] deals with Hepatocyte nuclear factor 3-beta (Homo sapiens) (UniProt Q9Y261). Kind of experiment: ATG_FoxA2_CIS: Attagene CIS-FACTORIAL HepG2 Assay for human Forkhead box A2 (FOXA2) (AID 2282942). Particulars: HepG2 cis-reporter transcription factor activity, 24 h; actives raise or lower the signal. The method, boiled down: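 HepG2 transiently transfected with a multiplexed cis-promoter reporter library read endogenous FOXA2 activity. After 24 h compound exposure, reporter mRNA was quantified by RT-PCR, HpaI digestion and capillary electrophoresis. Bidirectional fit against DMSO.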

The nature of experiment [19]: ATG_FoxO_CIS: Attagene CIS-FACTORIAL HepG2 Assay for human Forkhead box O (FoxO) (AID 2282943). Particulars: HepG2 Attagene cis-reporter, FoxO element, mRNA; actives raise or lower the signal. Summed up: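 Endogenous transcription factor activity read from multiplexed cis-promoter reporter transcripts in transiently transfected HepG2, 24 h after dosing. Reporter RNA measured via RT-PCR plus capillary electrophoresis of FAM-labeled products; gain or loss relative to DMSO.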

A short description of experiment [20]: ATG_GATA_CIS: Attagene CIS-FACTORIAL HepG2 Assay for human GATA Binding Protein (AID 2282944). Particulars: HepG2 GATA cis-element reporter, Attagene multiplex mRNA; actives raise or lower the signal. The method, boiled down:
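Endogenous transcription factor activity was captured through cis-promoter-driven reporters in transfected HepG2 cells. After 24 h exposure, reporter transcripts were quantified by RT-PCR with fluorescent capillary electrophoresis, and responses fitted both directions against DMSO.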

The source made the active and inactive calls. How the source made its calls: active means hit-call score of the fitted dose curve at least 0.9, where 1 is the maximum; inactive means score below 0.9.

Sequence of Aryl hydrocarbon receptor (Homo sapiens) (P35869 whole entry, looked up): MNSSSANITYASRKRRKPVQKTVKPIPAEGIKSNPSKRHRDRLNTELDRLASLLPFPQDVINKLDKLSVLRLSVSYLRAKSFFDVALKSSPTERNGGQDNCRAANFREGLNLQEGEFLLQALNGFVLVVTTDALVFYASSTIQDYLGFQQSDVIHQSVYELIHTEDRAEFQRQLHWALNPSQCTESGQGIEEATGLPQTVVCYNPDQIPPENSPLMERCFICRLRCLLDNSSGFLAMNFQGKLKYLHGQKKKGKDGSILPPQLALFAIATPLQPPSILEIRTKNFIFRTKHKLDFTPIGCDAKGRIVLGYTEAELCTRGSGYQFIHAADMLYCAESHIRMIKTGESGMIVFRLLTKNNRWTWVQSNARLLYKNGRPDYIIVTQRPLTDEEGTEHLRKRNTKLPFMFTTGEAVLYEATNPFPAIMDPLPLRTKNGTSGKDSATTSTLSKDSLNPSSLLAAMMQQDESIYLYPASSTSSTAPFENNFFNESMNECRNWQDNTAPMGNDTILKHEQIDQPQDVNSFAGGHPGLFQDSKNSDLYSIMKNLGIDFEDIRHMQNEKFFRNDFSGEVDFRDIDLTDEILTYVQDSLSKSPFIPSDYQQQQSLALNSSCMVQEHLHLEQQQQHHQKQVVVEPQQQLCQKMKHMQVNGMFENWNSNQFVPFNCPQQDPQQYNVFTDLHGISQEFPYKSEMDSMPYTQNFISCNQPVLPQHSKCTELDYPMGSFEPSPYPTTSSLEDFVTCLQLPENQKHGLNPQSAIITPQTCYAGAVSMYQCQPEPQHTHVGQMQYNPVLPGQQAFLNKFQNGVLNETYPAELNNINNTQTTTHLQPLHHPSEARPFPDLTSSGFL
Sequence of Transcription factor E2F1 (Homo sapiens) (Q01094 whole entry, looked up): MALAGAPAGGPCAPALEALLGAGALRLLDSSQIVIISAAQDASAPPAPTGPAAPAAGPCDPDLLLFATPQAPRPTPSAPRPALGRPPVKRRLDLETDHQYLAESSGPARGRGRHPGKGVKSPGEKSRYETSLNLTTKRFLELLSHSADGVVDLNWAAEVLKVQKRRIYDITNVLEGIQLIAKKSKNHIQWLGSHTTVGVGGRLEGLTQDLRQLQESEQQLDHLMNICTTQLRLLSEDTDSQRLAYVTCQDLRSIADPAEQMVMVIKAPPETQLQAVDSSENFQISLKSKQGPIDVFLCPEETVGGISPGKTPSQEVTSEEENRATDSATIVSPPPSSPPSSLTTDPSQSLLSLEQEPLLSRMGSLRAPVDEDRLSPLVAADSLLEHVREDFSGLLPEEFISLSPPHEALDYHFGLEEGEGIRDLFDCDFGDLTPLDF
Sequence of Hepatocyte nuclear factor 3-beta (Homo sapiens) (Q9Y261 whole entry, looked up): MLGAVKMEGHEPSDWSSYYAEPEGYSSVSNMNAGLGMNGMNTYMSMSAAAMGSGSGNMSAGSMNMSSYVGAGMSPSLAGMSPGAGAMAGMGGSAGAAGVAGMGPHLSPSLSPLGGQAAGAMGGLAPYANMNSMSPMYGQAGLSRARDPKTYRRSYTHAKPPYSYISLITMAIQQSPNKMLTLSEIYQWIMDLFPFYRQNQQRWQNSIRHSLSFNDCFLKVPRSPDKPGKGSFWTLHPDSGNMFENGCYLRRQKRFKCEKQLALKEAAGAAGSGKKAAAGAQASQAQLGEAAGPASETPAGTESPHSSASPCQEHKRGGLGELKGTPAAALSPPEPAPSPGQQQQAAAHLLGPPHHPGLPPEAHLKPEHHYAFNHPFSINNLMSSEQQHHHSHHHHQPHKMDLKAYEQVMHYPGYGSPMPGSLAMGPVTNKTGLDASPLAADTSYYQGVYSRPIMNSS
Sequence of CCAAT/enhancer-binding protein beta (Homo sapiens) (P17676 whole entry, looked up, the tested form may be a part): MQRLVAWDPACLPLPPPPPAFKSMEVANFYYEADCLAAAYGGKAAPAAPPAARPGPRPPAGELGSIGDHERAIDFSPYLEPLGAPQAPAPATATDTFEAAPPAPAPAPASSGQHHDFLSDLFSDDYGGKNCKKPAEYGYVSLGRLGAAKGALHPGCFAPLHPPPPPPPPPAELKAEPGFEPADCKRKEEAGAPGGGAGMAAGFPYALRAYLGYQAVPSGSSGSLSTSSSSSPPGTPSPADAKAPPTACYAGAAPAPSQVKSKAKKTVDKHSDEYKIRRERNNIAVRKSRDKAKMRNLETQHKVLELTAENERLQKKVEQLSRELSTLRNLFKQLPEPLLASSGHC
Sequence of Retinoic acid receptor alpha (Homo sapiens) (P10276 whole entry, looked up): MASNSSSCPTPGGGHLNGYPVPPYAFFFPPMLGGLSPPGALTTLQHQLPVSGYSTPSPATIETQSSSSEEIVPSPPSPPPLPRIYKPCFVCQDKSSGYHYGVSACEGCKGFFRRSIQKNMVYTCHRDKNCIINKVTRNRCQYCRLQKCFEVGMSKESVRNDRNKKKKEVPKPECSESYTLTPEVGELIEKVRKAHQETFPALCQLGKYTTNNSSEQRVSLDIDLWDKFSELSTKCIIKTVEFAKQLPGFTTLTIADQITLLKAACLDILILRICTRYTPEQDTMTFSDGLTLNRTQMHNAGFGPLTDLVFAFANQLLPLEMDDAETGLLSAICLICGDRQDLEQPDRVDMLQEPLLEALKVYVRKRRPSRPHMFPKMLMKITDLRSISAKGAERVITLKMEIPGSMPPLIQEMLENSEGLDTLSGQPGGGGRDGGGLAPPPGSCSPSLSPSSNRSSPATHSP

Regarding `CC1(C)CC(N=C=O)CC(C)(CN=C=O)C1` (centres undefined), the outcome in experiment [1], in [2], in [3], in experiment [4], in experiment [5] and in [6] was inactive. Also, the outcome in [7], in experiment [8], in [9], in [10], in experiment [11] and in [12] was inactive. Besides, the outcome in [13], in experiment [14], in experiment [15], in experiment [16], in experiment [17] and in experiment [18] was inactive. Moreover, the outcome in experiment [19] and in experiment [20] was inactive.
With `CC=Cc1ccc(O)c(OC)c1`, the call in experiment [1], in experiment [2], in experiment [3], in [4], in experiment [5] and in [7] was inactive. For the same molecule, the result in [8], in [9], in [11], in [12], in experiment [13] and in [14] was inactive. Moreover, the molecule was called inactive in [15], in [16], in experiment [17], in [18], in experiment [19] and in [20]. Besides, the AC50 in [6] was 73.5 µM (active).
For the molecule `CCCCCCCCCCO`, the molecule was classed as inactive in experiment [1], in [3], in [4], in experiment [5], in [6] and in experiment [7]. In addition, the call in experiment [8], in experiment [9], in [11], in [12], in experiment [13] and in experiment [14] was inactive. Moreover, the outcome in experiment [15], in [16], in [17], in experiment [18], in experiment [19] and in experiment [20] was inactive. Further, in experiment [2], the AC50 is 183 µM (active).
With `CC(C)(C)c1cc(O)c(C(C)(C)C)cc1O`, the concentration at half-maximal activity (AC50) is 26 µM (active) in experiment [1]; 23 µM (active) in experiment [2]; 30.2 µM (active) in experiment [4]; 29.5 µM (active) in [5]; 31 µM (active) in [7]; 30.4 µM (active) in [9]. The AC50 in experiment [10] was 57.1 µM (active); in experiment [14] it was 31.1 µM (active); in [16], 31 µM (active). The result in experiment [6], in experiment [8], in [11], in experiment [12], in [13] and in experiment [15] was inactive. Moreover, the result in experiment [17], in [18], in [19] and in [20] was inactive.
Turning to `COc1ccc2c(c1)c(CC(=O)O)c(C)n2C(=O)c1ccc(Cl)cc1`, the call in experiment [1], in experiment [2], in [3], in experiment [4], in experiment [5] and in experiment [6] was inactive. Besides, the molecule was classed as inactive in experiment [7], in experiment [8], in experiment [9], in experiment [11], in [12] and in experiment [13]. For the same molecule, the outcome in experiment [14], in experiment [15], in experiment [16], in [17], in [18] and in experiment [19] was inactive. Also, the molecule was classed as inactive in experiment [20].
As for `Cc1cccc(C)c1O`, the outcome in experiment [1], in experiment [2], in experiment [3], in [4], in experiment [5] and in experiment [6] was inactive. In addition, the molecule was called inactive in experiment [7], in [8], in experiment [9], in experiment [11], in [12] and in experiment [13]. In addition, the result in experiment [14], in experiment [15], in experiment [16], in experiment [17], in experiment [18] and in experiment [19] was inactive. Further, in experiment [20], the outcome was inactive.
Consider `Cc1c(C(=O)O)c(O)cc2c1C(=O)c1c(O)c([C@@H]3O[C@H](CO)[C@@H](O)[C@H](O)[C@H]3O)c(O)c(O)c1C2=O`, for which the molecule was classed as inactive in experiment [1], in [2], in experiment [3], in experiment [4], in experiment [5] and in experiment [6]. Moreover, the molecule was classed as inactive in experiment [7], in experiment [8], in [9], in experiment [11], in experiment [12] and in experiment [13]. The molecule was classed as inactive in [14], in experiment [15], in [16], in experiment [17], in experiment [18] and in experiment [19]. In addition, the molecule was classed as inactive in experiment [20].
